Hit rate of the full screen: of about 16,000 compounds, about 5,700 (36%) were called active. Inconclusive results (about 24%) are left out. The call rests on the fitted dose curve; in most records, active means well fitted curve in the direction sought with a large enough effect; inconclusive means small, poorly fitted or top-dose-only effect, or effect the other way; inactive means no such curve, though single readings can be large or run the other way. This is one part of the list.
Molecular target: Cytochrome P450 1A2 (Homo sapiens) (UniProt P05177)
Experiment: Cytochrome panel assay with activity outcomes
Conditions: recombinant CYP, pro-luciferin dealkylation, luminescence, p450-cyp1a2; series mostly up to 57.1 µM; activity, negative = inhibition: at the top concentration
On the % scale 0 is the no-effect control and ±100 the full control effect.

Sequence of Cytochrome P450 1A2 (Homo sapiens) (P05177 whole entry, looked up): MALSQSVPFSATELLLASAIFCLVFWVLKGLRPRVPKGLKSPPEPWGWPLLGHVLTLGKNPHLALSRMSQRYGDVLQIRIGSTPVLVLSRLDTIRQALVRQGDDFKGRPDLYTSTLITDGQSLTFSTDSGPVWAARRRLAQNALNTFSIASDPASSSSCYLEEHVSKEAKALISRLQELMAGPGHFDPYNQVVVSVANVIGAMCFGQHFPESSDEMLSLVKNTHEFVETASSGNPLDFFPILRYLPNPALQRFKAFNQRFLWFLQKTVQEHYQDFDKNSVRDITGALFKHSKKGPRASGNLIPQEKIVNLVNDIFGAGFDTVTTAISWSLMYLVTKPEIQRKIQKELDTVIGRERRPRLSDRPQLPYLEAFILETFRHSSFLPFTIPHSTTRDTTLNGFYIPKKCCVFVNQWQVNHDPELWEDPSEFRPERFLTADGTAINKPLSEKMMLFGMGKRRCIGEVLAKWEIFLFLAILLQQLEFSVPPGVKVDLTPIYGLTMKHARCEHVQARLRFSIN

activity, negative = inhibition, inactive:
CC(=O)N(CC(=O)O)c1ccccc1C(=O)O 1.47%, COc1ccc(C(=O)Nc2ccc(OCC(F)(F)C(F)F)c(C(F)(F)F)c2)cc1OC -9.8%, C[n+]1ccc(/C=C/c2ccc(Br)cc2)cc1 -10.8%, CCOC(=O)Cc1c(C)nc2c(C#N)c[nH]n2c1=O -19.7%, Cc1c(NC(=O)C(C)N2C(=O)c3ccccc3C2=O)c(=O)n(-c2ccccc2)n1C (stereo unspecified) 1.41%, CCOC(=O)c1ccc(NC(=O)CC2NCCNC2=O)cc1 (stereo unspecified) 11.1%, COc1ccc(N2C(N)=NC(N)=NC2(C)C)cc1 10.4%, CC(C)CNc1nc(N)[nH]c(=O)c1NC=O -20.7% [at 11.4 µM], CSc1c(-c2ccccc2)nc2ccccc2c1C(=O)O 10.1%, COc1ccc(NC(=O)N2CCCC2C(=O)Nc2ccccc2)cc1 (stereo unspecified) -29.6%, CCc1ccc(C(CC(=O)c2ccc(Cl)cc2)C(=O)O)cc1 (stereo unspecified) 7.03%, COc1cc(C2C(=O)N(C3CCCC3)CC(=O)N2Cc2ccco2)ccc1OC(C)C (stereo unspecified) -9.22%, Cc1cnc(CNc2ncnc3ccc(-c4ccccc4CN(C)C)cc23)cn1 -18.6%, Cc1ccc(NC(=O)C(=O)NCc2ccc(/C=C(/C#N)C(=O)NCc3cccnc3)o2)cc1 -13.3%, C/C(=N/NC1=NCCN1)c1cn(C2=NCCN2)nc1C -13.9% [at 2.29 µM], CN(C)CCOC(=O)[C@@H](c1ccccc1)C1(O)CCCC1 -20.8% [at 25.6 µM], CCCC(=O)N=C1SC2CS(=O)(=O)CC2N1c1ccc(CC)cc1 (stereo unspecified) -25.8%, CCO[C@H](c1cc(OC)cc([N+](=O)[O-])c1OC)[C@H](C)/C=C\CC(=O)OC 1.93% [at 11.4 µM], O=c1c2ccccc2nc2n1C(CSc1ccc(F)cc1)CN2 (stereo unspecified) 3.12%, Cc1cc(=O)[nH]c(-n2[nH]c(C)cc2=O)n1 -3.59%, CN(C)N1C(N)=C(C#N)C(c2cccnc2)C2=C1CC(C)(C)CC2=O (stereo unspecified) -4.23%, Cc1cc(C)cc(OCC(=O)NNC(=O)c2cc(C)[nH]n2)c1 -6.86%, O=C(O)c1ccc(Sc2nnnn2-c2ccccc2)c([N+](=O)[O-])c1 -12%, Cn1cccc1C(=O)N1CCC[C@@]2(CCN(Cc3cc(C(F)(F)F)cc(C(F)(F)F)c3)C2)C1 -13.9%, COc1ccccc1CN1CCCC2(CCN(C(=O)c3cnccn3)CC2)C1 -19.3%, C[N+](C)(N)CCC[N+](C)(C)N -12% [at 11.4 µM]

AC50, active:
O=C(Nc1ccccc1)N1CCCC(c2nc(-c3ccc(F)cc3)no2)C1 (stereo unspecified) 25100 nM, O=[N+]([O-])c1ccc(Cl)c(CNc2ncnc3c2ncn3[C@@H]2CCCCO2)c1 5010 nM, CN(C)c1ccc(-c2cc(NCc3cccnc3)ncn2)cc1 398 nM, COc1cc(/C=C\C(=O)N2CCC=CC2=O)cc(OC)c1OC 200 nM, c1ccc(-c2nc(N3CCCCCC3)nc(-n3ccnc3)n2)cc1 1260 nM, CCOC(=O)CSc1n[nH]c(NC(=O)c2cccc(C(F)(F)F)c2)n1 3160 nM, CC(NC(=O)CCSc1nc(-c2ccco2)cc(C(F)(F)F)n1)c1ccccc1 (stereo unspecified) 12600 nM, Nc1nc(=S)[nH]c2c1C1(CCCC1)Cc1ccccc1-2 891 nM, CC(=O)NCCNc1nc(-c2cccc(NS(C)(=O)=O)c2)nc2ccccc12 15800 nM, CCC(=O)Nc1ccccc1C(=O)OCC(=O)c1ccccc1 5620 nM, Cc1ccccc1-c1ccc2ncnc(N(C)C)c2c1 631 nM, CC(=O)NNc1nc2ccccc2s1 11200 nM, COC(=O)[C@H]1C[C@@H]1[C@H](NC(=O)Oc1ccc(F)cc1)c1ccccc1 1000 nM, CC(C)C(=O)NC(=S)Nc1ccccc1C(=O)Nc1ccccc1 6310 nM, C/C(=C\C(=O)c1ccc(Br)cc1)NCc1ccc2c(c1)OCO2 1410 nM, Cc1cc(NC(=O)COc2ccc(Cl)cc2Cl)n(-c2ccccc2)n1 1780 nM, COc1ccccc1-c1cc(NCc2cccs2)ncn1 1580 nM, Cc1ccc(-c2nc3c(=O)n(C)c4ccccc4c3o2)cc1 398 nM, CCCCn1nnnc1SCC(=O)c1cc(Cl)ccc1OC 4470 nM, CCC(C)Nc1c([N+](=O)[O-])cc(C)cc1[N+](=O)[O-] (stereo unspecified) 1780 nM, CN(C)Cc1ccccc1-c1nc(NC2CC2)c2ccccc2n1 5010 nM, CSc1nc(Sc2cccc(Cl)c2)c2ccccc2n1 355 nM, O=C(NNc1cccc(Cl)n1)Nc1ccccc1Cl 2510 nM, CCNc1ncc2ncc(=O)n(C3CC3)c2n1 3160 nM, CNc1cc(CSC)nc(SCc2ccc(Cl)c(Cl)c2)n1 4470 nM

Source: PubChem BioAssay AID1851 (National Center for Advancing Translational Sciences (NCATS), 2009)
